From ChEMBL document CHEMBL2218924, “A broad activity screen in support of a chemogenomic map for kinase signalling research and drug discovery” (Biochem J, 2013)

Biological target: T1, Protein kinase C epsilon type (Homo sapiens) (UniProt Q02156)
T1 sequence (whole entry): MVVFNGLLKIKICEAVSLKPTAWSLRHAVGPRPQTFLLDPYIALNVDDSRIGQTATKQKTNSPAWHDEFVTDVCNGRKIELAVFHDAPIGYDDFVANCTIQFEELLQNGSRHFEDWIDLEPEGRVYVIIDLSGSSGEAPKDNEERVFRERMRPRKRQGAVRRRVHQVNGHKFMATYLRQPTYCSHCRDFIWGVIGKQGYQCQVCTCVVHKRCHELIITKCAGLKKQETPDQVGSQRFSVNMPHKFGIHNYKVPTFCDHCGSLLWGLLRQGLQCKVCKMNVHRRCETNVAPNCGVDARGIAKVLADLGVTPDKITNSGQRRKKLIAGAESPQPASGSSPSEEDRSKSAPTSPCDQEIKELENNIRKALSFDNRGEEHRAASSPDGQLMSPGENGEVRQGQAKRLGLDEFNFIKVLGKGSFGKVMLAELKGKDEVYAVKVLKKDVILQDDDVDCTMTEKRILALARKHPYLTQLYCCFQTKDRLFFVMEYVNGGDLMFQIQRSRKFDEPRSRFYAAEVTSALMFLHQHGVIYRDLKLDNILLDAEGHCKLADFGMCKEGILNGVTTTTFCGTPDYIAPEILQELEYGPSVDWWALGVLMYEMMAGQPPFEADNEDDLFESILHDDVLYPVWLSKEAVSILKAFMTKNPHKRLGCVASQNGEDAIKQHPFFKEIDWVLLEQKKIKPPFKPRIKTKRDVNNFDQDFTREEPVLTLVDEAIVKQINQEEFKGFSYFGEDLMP
Conditions: at 1 µM

Row | SMILES | residual activity
1 | O=C1c2ccccc2-[n+]2ccc3c([nH]c4ccccc43)c21 | 93%
2 | Cc1ccc(NC2=CC(=O)c3sc(C)nc3C2=O)cc1 | 87%
3 | c1ccc(-c2n[nH]c3c2oc2ccccc23)cc1 | 97%
4 | COc1ccc(C(=O)Nc2sc3c(c2C(N)=O)CCCC3)cc1OC | 89%
5 | Cc1nc2cc3nc(-c4cccs4)cnc3cc2n1C | 104%
6 | O=C1NC(=O)/C(=C\c2ccc3nccnc3c2)S1 | 105%
7 | COc1cc2ncnc(Nc3ccc(NC(=O)c4ccccc4)cc3)c2cc1OC | 93%
8 | CC#CC(=O)Nc1cc2c(Nc3ccc(F)c(Cl)c3)ncnc2cn1 | 90%
9 | CCN(CC)C(=O)c1ccc(Nc2nc(OCC3CCCCC3)c3nc[nH]c3n2)cc1 | 80%
10 | Oc1ccc(-c2nc(-c3ccc(F)cc3)c(-c3ccncc3)[nH]2)cc1 | 122%
11 | Cn1nc2c3c(cccc31)C(=O)c1ccccc1-2 | 106%
12 | COc1ccc(CNc2nc(N(CCO)CCO)nc3c2ncn3C(C)C)cc1 | 115%
13 | Cn1cc(/C=C2\C(=O)Nc3ccc(S(N)(=O)=O)cc32)c2ccccc21 | 90%
14 | O=C1NC(=O)/C(=C/c2ccc3c(c2)OC(F)(F)O3)S1 | 106%
15 | O=C1NC(=O)c2cc(Nc3ccc(F)cc3)c(Nc3ccc(F)cc3)cc21 | 67%
16 | N#CC(C#N)=C(N)/C(C#N)=C/c1ccc(O)cc1 | 95%

Row | SMILES | residual activity
17 | CC[n+]1c(/C=C/N(C)c2ccccc2)n(-c2ccccc2)c2ccc(-c3nc4ccccc4s3)cc21 | 101%
18 | CCOc1cc2ncnc(Nc3cccc(Br)c3)c2cc1OCC | 84%
19 | C[C@@H](N)[C@H]1CC[C@H](C(=O)Nc2ccncc2)CC1 | 71%
20 | O=C(Nc1cccc(Nc2cc(Nc3cccc(C(F)(F)F)c3)ncn2)c1)C1CC1 | 90%
21 | COc1cccc(-c2cc(=O)c3ccccc3o2)c1N | 106%
22 | Cc1nc(-c2ccccc2)c(-c2ccncc2)o1 | 108%
23 | O=C1Nc2cc(Br)ccc2/C1=C1/Nc2ccccc2/C1=N\O | 107%
24 | O=C1Nc2ccccc2/C1=C1/Nc2ccccc2/C1=N\OCCC(O)CO (stereo not drawn) | 95%
25 | Cc1ccc(S(=O)(=O)/C=C/C#N)cc1 | 101%
26 | CC(C)n1cnc2c(NCc3ccccc3)nc(NCCCO)nc21 | 91%
27 | Cn1cnc2cc3c(Nc4cccc(Br)c4)ncnc3cc21 | 86%
28 | O=C1NC(=O)c2c1c1c3ccccc3[nH]c1c1[nH]c3cc(Br)ccc3c21 | 94%
29 | Nc1nc(Nc2ccc(S(N)(=O)=O)cc2)nn1C(=S)Nc1c(F)cccc1F | 30%
30 | Nc1ccc2ncnc(NCCc3ccc(Oc4ccccc4)cc3)c2c1 | 119%
31 | CC(=O)O/N=C1\C(=C2\C(=O)Nc3cc(Br)ccc32)Nc2ccccc21 | 107%
32 | CO[C@@H]1[C@H](N(C)C(=O)c2ccccc2)C[C@H]2O[C@]1(C)n1c3ccccc3c3c4c(c5c6ccccc6n2c5c31)C(=O)NC4 | 42%

Biological target: T1, Protein kinase C epsilon type (Homo sapiens)
Conditions: at 10 µM

Row | SMILES | residual activity
33 | O=C1c2ccccc2-[n+]2ccc3c([nH]c4ccccc43)c21 | 94%
34 | Cc1ccc(NC2=CC(=O)c3sc(C)nc3C2=O)cc1 | 94%
35 | c1ccc(-c2n[nH]c3c2oc2ccccc23)cc1 | 88%
36 | COc1ccc(C(=O)Nc2sc3c(c2C(N)=O)CCCC3)cc1OC | 96%
37 | Cc1nc2cc3nc(-c4cccs4)cnc3cc2n1C | 89%
38 | O=C1NC(=O)/C(=C\c2ccc3nccnc3c2)S1 | 95%
39 | CC#CC(=O)Nc1cc2c(Nc3ccc(F)c(Cl)c3)ncnc2cn1 | 94%
40 | CCN(CC)C(=O)c1ccc(Nc2nc(OCC3CCCCC3)c3nc[nH]c3n2)cc1 | 69%
41 | Oc1ccc(-c2nc(-c3ccc(F)cc3)c(-c3ccncc3)[nH]2)cc1 | 99%
42 | Cn1nc2c3c(cccc31)C(=O)c1ccccc1-2 | 98%
43 | COc1ccc(CNc2nc(N(CCO)CCO)nc3c2ncn3C(C)C)cc1 | 105%
44 | Cn1cc(/C=C2\C(=O)Nc3ccc(S(N)(=O)=O)cc32)c2ccccc21 | 100%
45 | O=C1NC(=O)/C(=C/c2ccc3c(c2)OC(F)(F)O3)S1 | 99%
46 | O=C1NC(=O)c2cc(Nc3ccc(F)cc3)c(Nc3ccc(F)cc3)cc21 | 73%
47 | N#CC(C#N)=C(N)/C(C#N)=C/c1ccc(O)cc1 | 89%
48 | CC[n+]1c(/C=C/N(C)c2ccccc2)n(-c2ccccc2)c2ccc(-c3nc4ccccc4s3)cc21 | 107%

Row | SMILES | residual activity
49 | CCOc1cc2ncnc(Nc3cccc(Br)c3)c2cc1OCC | 100%
50 | C[C@@H](N)[C@H]1CC[C@H](C(=O)Nc2ccncc2)CC1 | 31%
51 | O=C(Nc1cccc(Nc2cc(Nc3cccc(C(F)(F)F)c3)ncn2)c1)C1CC1 | 97%
52 | COc1cccc(-c2cc(=O)c3ccccc3o2)c1N | 100%
53 | Cc1nc(-c2ccccc2)c(-c2ccncc2)o1 | 108%
54 | O=C1Nc2cc(Br)ccc2/C1=C1/Nc2ccccc2/C1=N\O | 91%
55 | O=C1Nc2ccccc2/C1=C1/Nc2ccccc2/C1=N\OCCC(O)CO (stereo not drawn) | 82%
56 | Cc1ccc(S(=O)(=O)/C=C/C#N)cc1 | 92%
57 | CC(C)n1cnc2c(NCc3ccccc3)nc(NCCCO)nc21 | 103%
58 | Cn1cnc2cc3c(Nc4cccc(Br)c4)ncnc3cc21 | 95%
59 | O=C1NC(=O)c2c1c1c3ccccc3[nH]c1c1[nH]c3cc(Br)ccc3c21 | 102%
60 | Nc1nc(Nc2ccc(S(N)(=O)=O)cc2)nn1C(=S)Nc1c(F)cccc1F | 8%
61 | Nc1ccc2ncnc(NCCc3ccc(Oc4ccccc4)cc3)c2c1 | 126%
62 | CC(=O)O/N=C1\C(=C2\C(=O)Nc3cc(Br)ccc32)Nc2ccccc21 | 93%
63 | CO[C@@H]1[C@H](N(C)C(=O)c2ccccc2)C[C@H]2O[C@]1(C)n1c3ccccc3c3c4c(c5c6ccccc6n2c5c31)C(=O)NC4 | 14%
